Among all 1,000 compounds or so, about 230 (23%) were called active. Inconclusive results (about 1%) are left out. How the calls were made is not given here. This is one part of the list. Where a call stands in place of a potency, no number is given. Potency and affinity values are given separately.
biological target: Long-chain-fatty-acid--AMP ligase FadD28 (Mycobacterium tuberculosis (strain ATCC 25618 / H37Rv)) (UniProt P9WQ59); test: inhibitors of FadD28 bisubstrate probe binding, dose response, biochemical, fluorescence polarization, cherry-pick (AID 624273); conditions: series mostly up to 50 µM
Sequence (P9WQ59 whole entry, looked up): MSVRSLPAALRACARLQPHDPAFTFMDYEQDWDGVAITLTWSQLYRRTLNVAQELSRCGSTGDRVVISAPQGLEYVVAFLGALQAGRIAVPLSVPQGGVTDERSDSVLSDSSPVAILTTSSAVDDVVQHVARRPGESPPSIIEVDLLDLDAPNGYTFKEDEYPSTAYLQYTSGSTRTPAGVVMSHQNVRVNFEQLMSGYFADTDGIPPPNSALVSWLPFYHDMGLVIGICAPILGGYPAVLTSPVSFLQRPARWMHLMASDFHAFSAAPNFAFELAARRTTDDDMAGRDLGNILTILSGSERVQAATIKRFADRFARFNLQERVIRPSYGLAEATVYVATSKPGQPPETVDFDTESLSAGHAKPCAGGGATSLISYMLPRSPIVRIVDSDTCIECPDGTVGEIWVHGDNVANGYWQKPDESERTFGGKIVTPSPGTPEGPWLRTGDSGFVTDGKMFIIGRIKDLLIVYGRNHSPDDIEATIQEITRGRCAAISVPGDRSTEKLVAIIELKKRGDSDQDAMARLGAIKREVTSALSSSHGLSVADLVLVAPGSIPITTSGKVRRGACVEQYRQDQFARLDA

Compound	outcome
COc1ccc(N/C=C(\C2OC(=O)c3ccccc32)[N+](=O)[O-])cc1 (configuration not stated)	inactive
CCOc1cc(C2C(C(=O)OC(C)C)=C(C)N=C3SCCC(=O)N32)ccc1OC(C)=O (configuration not stated)	inactive
c1ccc2c(C[C@@H]3CNCCN3CC3CCCCC3)cccc2c1	inactive
COC(=O)CSc1nc2ccccc2nc1SCC(=O)OC	inactive
O=[N+]([O-])c1ccc(OCCn2cncn2)cc1	inactive
COC(=O)c1ccc(Cl)c(NS(=O)(=O)c2ccc3c(c2)OCCO3)c1	inactive
Cc1cc(C)n(CCN(C)C(=O)CCc2nnc(-c3ccc4c(c3)OCO4)o2)n1	inactive
CN(C)C=NCCn1c(N2CCOCC2)nc2c1c(=O)n(C)c(=O)n2C	inactive
O=C(O)CN1CCN(Cc2ccccc2F)C1=O	inactive
C=CCn1c(SCC(N)=O)nnc1-c1cnccn1	inactive
CCOC(=O)c1nc(NCc2cccnc2)c2ccccc2n1	inactive
Cc1ccc(S(=O)(=O)N(CC(=O)Nc2cc(C)ccc2C)C(=O)N2CCN(C)CC2)cc1	inactive
CN(CC(=O)Nc1ccc(Cl)c(C(F)(F)F)c1)C(=O)c1cccnc1Sc1ccccc1	inactive
O=C(O)c1c(C(=O)O)c(-c2ccc(Br)cc2)n2c1CSC2	inactive
CCCC1SCC(C)(C)NC1=O (configuration not stated)	inactive
Cc1cc(S(=O)(=O)Nc2c(NC3CCCCC3)c3ccccc3oc2=O)ccc1F	inactive
CCCCC(=O)OCC(=O)C1(O)Cc2c(O)c3c(c(O)c2C(OC2CC(NC(=O)C(F)(F)F)C(O)C(C)O2)C1)C(=O)c1c(OC)cccc1C3=O (configuration not stated)	inactive
CN(Cc1cn(-c2ccccc2)nc1-c1ccc(F)cc1)C(=O)CCC(=O)O	inactive
CCC(C)/C=C(C)/C=C/C1=CC2=C(Cl)C(=O)C(C)(OC(C)=O)C(=O)C2=CO1 (configuration not stated)	inactive
N#Cc1c(NC(=O)c2cccc(S(=O)(=O)Nc3ccc(C(=O)O)cc3)c2)sc2c1CCCC2	inactive
CCC1CCc2c(sc(NC(=O)CSc3nc(-c4ccco4)cc(C(F)(F)F)n3)c2C#N)C1 (configuration not stated)	inactive
COC1(OC)N=C(N)C2(C#N)C(c3ccc(F)cc3)C12C#N (configuration not stated)	inactive

Compound	outcome
CCCN(CC(=O)Nc1ccccc1C)C(=O)CCl	inactive
O=C(CCc1nc2ccccc2c(=O)[nH]1)NCc1ccco1	inactive
Nc1ccc(Cc2ccc(N)c(C(=O)O)c2)cc1C(=O)O	inactive
O=C(O)Cc1csc(-c2ccccc2)n1	inactive
CCN(CC)c1nc2n(c(=O)n1)CCO2	inactive
CC(C)(C)c1ccc(Cn2nnc3c(=O)[nH]c(C4CCCN(C(=O)c5ccco5)C4)nc32)cc1 (configuration not stated)	inactive
O=[N+]([O-])c1cc(Cl)ccc1Nc1ccccc1	inactive
Cn1nc([N+](=O)[O-])c(C(C#N)c2nc3ccccc3n2C)c(Cl)c1=O (configuration not stated)	inactive
CCOC(OCC)c1nc(N)[nH]c(=O)c1CCCCc1ccccc1	inactive
Cn1c(=O)c2c(ncn2CC(=O)N/N=C/c2ccc(Br)s2)n(C)c1=O	inactive
COc1ccc(NC(=O)Nc2c(O)ccc3ccccc23)cc1	inactive
CCN(CC)S(=O)(=O)c1ccc(NC(=O)COC(=O)c2cc(S(=O)(=O)Nc3ccc(OC)cc3)ccc2O)cc1	inactive
Cc1[nH]n(-c2ccccc2)c(=O)c1N=Nc1c(Cl)cccc1Cl	inactive
Cc1ccc(-n2cc(CNC(C)Cn3cncn3)c(-c3ccc(F)cc3)n2)cc1 (configuration not stated)	inactive
Cc1cccc(CN2C(=O)N/C(=C/c3cc(C)n(-c4cc(C)ccn4)c3C)C2=O)c1	inactive
O=C(O)CCC(=O)NC1CCCCC1	inactive
COc1ccc(NC(=O)CSc2n[nH]c(-c3ccco3)n2)cc1	inactive
O=C1C(=O)c2cccnc2-c2ncccc21	inactive
CC(=O)C1C(c2cccc([N+](=O)[O-])c2)C2C(C)=NN=C2CC1(C)O (configuration not stated)	inactive
COc1ccc(N2CCN(S(=O)(=O)c3ccc(-c4cc(C)no4)s3)CC2)cc1	inactive
COc1ccc(/C=N/N(Cc2ccccc2)c2ccccc2)cc1O	inactive
Cc1ccc(S(=O)(=O)N2CCC(C(=O)NCCCN3CCOCC3)CC2)cc1C	inactive

Compound	outcome
COc1cc(/C=C2\SC(=S)N(NC(=O)c3ccc(O)cc3)C2=O)ccc1O	inactive
C=CCn1c(-c2cccn(Cc3ccc(Cl)cc3)c2=O)n[nH]c1=S	inactive
O=C(O)c1ccc(N2CC3CC(C2)c2cccc(=O)n2C3)c(NS(=O)(=O)c2cccc(C(F)(F)F)c2)c1 (configuration not stated)	inactive
CN(C(=O)c1ccc(NC(=O)Cc2cccc(NC(=O)C3CCCN(C(=O)c4ccccc4)C3)c2)cc1)C1CC1 (configuration not stated)	inactive
COc1ccc(N2CCN(C(CNC(=O)COc3ccccc3)c3ccco3)CC2)cc1 (configuration not stated)	inactive
O=C(c1ccc(=O)[nH]n1)N1CCN(S(=O)(=O)c2cccc(F)c2)CC1	inactive
O=C(N/C(=C/c1ccc(Br)cc1)C(=O)N1CCCC1)c1ccccc1F	inactive
FC(F)(F)c1cnc(C(c2ccccn2)c2ncn[nH]2)c(Cl)c1 (configuration not stated)	inactive
COc1cc2c3c(c1)/C(=C1/SC(NC(C)=O)=NC1=O)C(=O)N3C(C)(C)C=C2C	inactive
Cc1ccc(NC(=O)C2CC(=O)N(c3ccc4c5c(cccc35)CC4)C2)cc1 (configuration not stated)	inactive
CCc1ccc(CN(C)Cc2nc(Cc3cccc(C(F)(F)F)c3)no2)nc1	inactive
COc1ccc(C(=O)NCC(=O)OCC(=O)NCc2cccs2)cc1	inactive
CCn1c(C)c(C)c2cc(C(=O)N3CCCC3)ccc21	inactive
CCc1ccccc1OCC(=O)Nc1ccc(S(N)(=O)=O)cc1	inactive
COc1ccc(CSCC(=O)Nc2ccc(S(=O)(=O)N3CCCCCC3)cc2)cc1	inactive
Cn1cc(S(=O)(=O)N2CCCC2)cc1C(=O)NCCc1ccccc1	inactive
COc1cccc(OC)c1OCCN(C)C	inactive
COc1cccc(CCNCc2ccc(SC)cc2)c1	inactive
O=C(NCc1cccnc1)c1cc(-c2ccccc2)on1	inactive
Cc1cccc2sc(NNC(=O)c3ccc(S(=O)(=O)N4CCCC(C)C4)cc3)nc12 (configuration not stated)	inactive
CCOc1ccc(S(=O)(=O)N2CCN(C(=S)NCC3CCCO3)CC2)cc1 (configuration not stated)	inactive
CN(C)/C=C/C(=O)c1ccc([N+](=O)[O-])c(CS(=O)(=O)c2ccc(Cl)cc2)c1	inactive

Compound	outcome
Cc1cc(C)cc(N(C(=O)C(F)(F)F)C(C(=O)NC2CCCCC2)c2cccs2)c1 (configuration not stated)	inactive
Cc1ccc(C)c(C(=O)CN2C(=O)C(=O)N(C3CCCC3)C2=O)c1	inactive
CCc1cccc2c(C(=O)CN3C(=O)NC4(CCCCC4)C3=O)c[nH]c12	inactive
O=c1oc2c(CN3CCOCC3)c(O)c(Cl)cc2c2c1CCCC2	inactive
CCCCCCCCSc1nnc(CSc2nc3nc(C)cc(C)n3n2)o1	inactive
CCc1ccccc1Nc1nc(-c2cccnc2)cs1	inactive
CC1CCCCN1C(=O)CCS(=O)(=O)c1cccc2nonc12 (configuration not stated)	inactive
CSc1ccc(NC(=O)Nc2ccc(C(=O)NCC(=O)O)cc2)cc1	inactive
CCCCCCCCCCCCCCCC(=O)Nc1ccn(C2OC(CO)C(O)C2O)c(=O)n1 (configuration not stated)	inactive
COc1ccc(-c2noc(CNC(=O)c3ccc4c(c3)OCO4)n2)cc1	inactive
O=[N+]([O-])c1cc(C(F)(F)F)ccc1NCCc1c[nH]c2ccc(O)cc12	inactive
O=C(C(=O)N1CCCCCC1)c1c[nH]c2ccccc12	inactive
Nc1cc(OC(=O)c2ccc(F)cc2)nn1S(=O)(=O)c1ccccc1	inactive
COc1ccc(C2C(C#N)=C(N)N(c3ccccc3)C3=C2C(=O)CCC3)cc1Cn1cc([N+](=O)[O-])cn1 (configuration not stated)	inactive
COc1cc(/C=C2\SC(=S)N(NC(=O)c3ccccc3O)C2=O)ccc1O	inactive
Cc1ccn2c(CNCCn3cccn3)c(C(=O)N3CCCCCC3)nc2c1	inactive
COc1cc2cncc(Cc3ccc(Cl)cc3)c2cc1OC	inactive
CC1(C)CC(=O)C(C(c2ccncc2)C2C(=O)CC(C)(C)CC2=O)C(=O)C1	inactive
CN1CCN(CCCN2c3ccccc3Sc3ccc(Cl)cc32)CC1	inactive
O=C(CSc1nncn1-c1cccnc1)N1CCOCC1	inactive
CN(Cc1cccc([N+](=O)[O-])c1)Cc1cccc2ccccc12	inactive
Cc1cccc(NC(=O)NNC(=O)c2ccc3ccccc3c2O)c1	inactive

Compound	outcome
CC(=O)NNC(=S)Nc1cccc(F)c1	inactive
Cc1ccc(SCCN2CCN(C)CC2)cc1	inactive
Cn1ncnc2c(=O)n(C)c(=O)nc1-2	inactive
CN(C)c1cccc(NC(=O)c2ccco2)c1	inactive
COc1ccccc1NC(=O)c1ccc2c(c1)C(=O)N(c1ccccc1OC)C2=O	inactive
COCCCN1CN(S(=O)(=O)c2ccc(Cl)cc2)c2nc3ccccc3nc21	inactive
CC1CCCC(C)N1CCCNC(=O)c1ccc2nc(N3CCOCC3)sc2c1 (configuration not stated)	inactive
O=C(Nc1nc2ccc(SC(F)F)cc2s1)c1ccc(NS(=O)(=O)c2ccc(F)c(F)c2)cc1	inactive
COc1ccc(OC)c(NC(=O)c2ccc(NC(C)=O)cc2)c1	inactive
COc1ccc(C(=O)NNC(=O)C(=O)NCc2ccccc2)cc1	inactive
Cc1ccc(C)c(C(=O)C(C)OC(=O)c2cccn2C)c1 (configuration not stated)	inactive
O=C(CN1C(=O)c2ccccc2C1=O)N(CCO)Cc1ccccc1	inactive
CCCc1nc(N)c(C#N)c(-c2ccco2)c1CC	inactive
COc1ccc(S(=O)(=O)N2CCCCCC2)cc1C(=O)NCc1cccs1	inactive
O=C(COC(=O)c1cccs1)Nc1cccc(S(=O)(=O)N2CCOCC2)c1	inactive
CCOC1=C(C#N)CC2(CC1)c1ccccc1-c1ccccc12	inactive
Cc1ccc(C)n1C(CC(=O)O)c1ccc(C#N)cc1 (configuration not stated)	inactive
O=C1C2CC=CCC2C(=O)N1c1ccc(NCCc2ccc(O)cc2)c([N+](=O)[O-])c1 (configuration not stated)	inactive
C=CCOc1cccc(C2C(C(=O)c3ccc(C)o3)=C(O)C(=O)N2CCCn2ccnc2)c1 (configuration not stated)	inactive
